In publication PMC4336329 (PLoS ONE, 2015):
The campaign covered roughly 310,000 compounds. About 14,000 (4.5%) showed an effect of 50% or more. The effect is printed as a negative number. This is one part of a sample in which strong results are shown more often than they occur.

Target: human ether-à-go-go-related gene (hERG) potassium channel (human, UniProt Q12809)
Assay: primary screen, population patch clamp on CHO cells stably expressing hERG; higher = less effect of the substance
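Note: peak tail current of the secondary pulse compared with the same well before compound.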

Sequence of human ether-à-go-go-related gene (hERG) potassium channel (Q12809 whole entry, looked up): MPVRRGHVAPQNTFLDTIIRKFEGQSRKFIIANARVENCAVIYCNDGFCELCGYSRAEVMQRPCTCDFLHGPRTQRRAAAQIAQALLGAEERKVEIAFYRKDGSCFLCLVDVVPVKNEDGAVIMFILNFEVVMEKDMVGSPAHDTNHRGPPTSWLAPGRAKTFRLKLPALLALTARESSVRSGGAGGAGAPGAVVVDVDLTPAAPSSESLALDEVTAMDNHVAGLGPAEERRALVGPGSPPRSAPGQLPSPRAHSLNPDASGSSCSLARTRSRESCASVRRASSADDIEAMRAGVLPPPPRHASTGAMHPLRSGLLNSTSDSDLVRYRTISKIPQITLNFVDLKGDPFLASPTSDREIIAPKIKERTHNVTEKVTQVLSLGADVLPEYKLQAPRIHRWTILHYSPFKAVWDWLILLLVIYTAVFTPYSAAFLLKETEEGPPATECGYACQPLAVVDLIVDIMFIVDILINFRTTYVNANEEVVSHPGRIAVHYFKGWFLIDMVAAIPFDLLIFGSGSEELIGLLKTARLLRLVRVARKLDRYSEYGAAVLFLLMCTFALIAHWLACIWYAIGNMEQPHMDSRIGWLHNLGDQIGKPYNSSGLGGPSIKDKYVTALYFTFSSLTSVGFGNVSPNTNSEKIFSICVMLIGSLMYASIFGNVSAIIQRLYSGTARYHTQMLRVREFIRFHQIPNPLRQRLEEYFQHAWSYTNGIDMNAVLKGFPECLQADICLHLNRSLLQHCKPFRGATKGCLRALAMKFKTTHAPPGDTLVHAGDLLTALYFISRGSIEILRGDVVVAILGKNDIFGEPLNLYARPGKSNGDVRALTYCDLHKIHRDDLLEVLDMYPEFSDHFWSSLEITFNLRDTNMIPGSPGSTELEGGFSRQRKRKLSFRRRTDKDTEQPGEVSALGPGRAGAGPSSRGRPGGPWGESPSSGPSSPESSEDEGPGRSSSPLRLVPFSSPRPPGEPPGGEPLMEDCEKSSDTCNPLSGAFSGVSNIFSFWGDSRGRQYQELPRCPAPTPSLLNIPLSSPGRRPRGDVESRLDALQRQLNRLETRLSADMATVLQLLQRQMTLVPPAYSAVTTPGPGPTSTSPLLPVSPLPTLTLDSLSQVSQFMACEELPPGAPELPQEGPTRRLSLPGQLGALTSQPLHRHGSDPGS

| Structure (SMILES) | hERG current change (%, negative = inhibition) at 10uM [%] |
| --- | --- |
| O=C(CCS(=O)(=O)c1ccc(Br)cc1)N1CCCCCC1 | -25.3 |
| Cc1ccccc1S(=O)(=O)Cc1ccc(C(=O)NCCc2ccccc2)o1 | -30.6 |
| Cc1ccc(C(=O)NCc2ccco2)c(C)c1 | 20.5 |
| CCC(C(=O)NC1CCCCC1)N(C(=O)c1snc(C(N)=O)c1N)c1ccc(OC)cc1OC (stereo not shown) | -69.3 |
| OC(COc1ccccc1)CN1CCOCC1 (stereo not shown) | 9.83 |
| CCOC(=O)C1CCCN(C(=O)c2cn(CC(C)C)c(=O)c3cc(OC)c(OC)cc23)C1 (stereo not shown) | 5.47 |
| C/C(=N/NC(=O)c1ccn(C)n1)c1ccncc1 | 13.2 |
| Cc1cccc(C(=O)OCC(=O)c2c(N)n(CC(C)C)c(=O)n(C)c2=O)c1[N+](=O)[O-] | -29.1 |
| O=C(NCc1ccc2c(c1)OCO2)c1ccc(Br)s1 | 6.32 |
| COc1cccc2c(=O)c(C(=O)O)c[nH]c12 | -0.514 |
| CN1CCN(c2ccc(S(=O)(=O)N3CCOCC3)cc2NC(=O)COc2ccc(F)cc2Cl)CC1 | -61.5 |
| CC1(c2ccc(OC(F)F)cc2)NC(=O)N(CC(=O)N2c3ccccc3NC(=O)C2(C)C)C1=O (stereo not shown) | -6.78 |
| O=C(N/C(=C\c1ccco1)C(=O)N1CCCC(CO)C1)c1ccccc1 (stereo not shown) | 15.6 |
| COC(=O)c1ccccc1NC=C1C(=O)OC2(CCCCC2)OC1=O | -1.07 |
| Cc1ccccc1-c1cc(C(=O)N2CCCC2)c2ccccc2n1 | -47.9 |
| CCN1CCN(C(=O)c2nn(-c3ccccc3)c(=O)c3ccccc23)CC1 | -2.92 |
| Cl.NC1=NC(c2cccc(Cl)c2)N(CCc2ccc(F)cc2)C(N)=N1 (stereo not shown) | 15.6 |
| O=C(CCNC(=O)c1ccco1)NCCc1ccc(Cl)cc1 | -1.83 |
| Cc1c(CN(C)Cc2cn(C)nc2-c2ccccc2F)[nH]c2ccccc12 | -6.24 |
| CC1CCCC(C)N1CCCNC(=O)C1CCCN(c2ncnc3c2nc2n3CCCCC2)C1 (stereo not shown) | 8.21 |
| Cc1noc(C)c1COC(=O)[C@@H](NC(=O)c1ccccc1)C(C)C | 11.5 |
| O=C(NCc1ccc(Cl)cc1)C1=Cc2cc(Cl)ccc2OC1 | -10.2 |
| CCc1cc(=O)oc2cc(OCC(=O)N3C[C@H]4C[C@@H](C3)c3cccc(=O)n3C4)ccc12 | 8.87 |

| Structure (SMILES) | hERG current change (%, negative = inhibition) at 10uM [%] |
| --- | --- |
| Cc1sc2nc(SCc3ccc(C(=O)O)cc3)n(Cc3ccco3)c(=O)c2c1C | -59.2 |
| COc1ccccc1NS(=O)(=O)c1ccc(O)cc1 | 1.44 |
| CCOCCCNC(=S)N(CCN(CC)CC)Cc1cc2cc3c(cc2[nH]c1=O)OCCO3 | 7.75 |
| CCCNS(=O)(=O)c1ccc(CCC(=O)N2CCN(c3ccc(F)cc3)CC2)cc1 | -43.7 |
| Cc1ccc(C(C(=O)NCc2ccco2)N(C(=O)CNC(=O)c2cccs2)c2ccc(C)cc2C)cc1 (stereo not shown) | -10.3 |
| C/C(=N/NS(=O)(=O)c1ccc(C)cc1C)c1ccc2c(c1)OCO2 | -2.58 |
| CCN1CCN(CCC(=O)Nc2ccc(F)c(F)c2)CC1 | -17.1 |
| Cc1ccc2c(C)c(C(=O)Nc3c(C)n(C)n(-c4ccccc4)c3=O)oc2c1 | -2.96 |
| CC1=NN(C(N)=S)C(=O)C1N=Nc1c(Br)cc(Br)cc1Br (stereo not shown) | -8.08 |
| COCCN(CCOC)c1nc(-c2ccc(Cl)cc2)nc2ccccc12 | -5.82 |
| COc1ccc(N2CCN(CCNC(=O)C3CCN(S(=O)(=O)c4cccs4)CC3)CC2)cc1 | -50.7 |
| Cl.O=C(CN1CCN(C(=O)c2cccc(F)c2)CC1)NC1CCCCC1 | 2.39 |
| Cc1nn2c3ccccc3n(CC(=O)c3cccs3)c2nc1=O | 1.78 |
| Cc1ccc(C)c(N2CCN(S(=O)(=O)c3ccc4c(c3)NC(=O)CO4)CC2)c1 | 12.7 |
| NC(=O)NC(=O)C(c1ccccc1)N1CCN(S(=O)(=O)c2ccc(Br)s2)CC1 (stereo not shown) | -52.2 |
| O=C(CCCN1C(=O)c2cccc3cccc(c23)C1=O)N1CCN(c2ccc(F)cc2)CC1 | -1.91 |
| O=C(Nc1ccc(N2CCN(C(=O)c3ccco3)CC2)cc1)c1ccco1 | 20.7 |
| CC1(C)Cc2cccc(OCC(=O)N3CCN(c4ccc(F)cc4)CC3)c2O1 | -69.5 |
| NS(=O)(=O)c1ccc(NCc2cc(Cl)ccc2OCc2ccc(F)cc2)cc1 | 3.36 |
| O=C(NN1CC(C(=O)OCc2ccc(Cl)cc2Cl)CC1=O)c1ccccc1 (stereo not shown) | -16.5 |
| COc1ccc(-c2cn(Cc3ccc(C(N)=O)cc3)c(CCN)n2)cc1 | -13.9 |
| COc1nc(-c2ccccc2)c2c(c1C#N)CC(C)(C)OC2 | -11.2 |
| COc1ccc([N+](=O)[O-])cc1NC(=O)c1cncc(Br)c1 | -12.2 |

| Structure (SMILES) | hERG current change (%, negative = inhibition) at 10uM [%] |
| --- | --- |
| O=C(Nc1cc2c(oc1=O)CCCC2=O)c1cccc(Cl)c1 | 4.61 |
| O=C(Cn1ccccc1=O)Nc1ccc(Cl)c(S(=O)(=O)N2CCCCC2)c1 | -79.4 |
| O=C(CCc1nnc(C2CCCCC2)o1)N1CCCCC1CCn1cccn1 (stereo not shown) | 3.65 |
| Cc1ccc(C[n+]2cc(-c3ccc(Cl)cc3)n3c2CCC3)cc1.[Cl-] | -51.3 |
| COC(=O)c1ccc(/C=N/OCC(=O)NCc2ccc(F)cc2)cc1 | 17.9 |
| CCOc1ccc2oc(C(=O)O)c(C)c2c1 | 4.62 |
| O=C(Nc1c(C(=O)N2CCOCC2)oc2ccccc12)c1cccc([N+](=O)[O-])c1 | -20.2 |
| Cc1cc(OCc2cc(C(=O)N(C)Cc3nonc3C)no2)cc(C)c1Cl | 11.8 |
| O=C(Nc1cccc([N+](=O)[O-])c1)N1CCN(c2ccccc2)CC1 | -38.7 |
| CCC1(C)Cc2c(sc3nc(NN)n(C)c(=O)c23)CO1 (stereo not shown) | 13.4 |
| O=C(NCCC(=O)N(Cc1ccco1)Cc1cccs1)c1ccccc1Cl | -16.5 |
| COc1ccccc1C(=O)Nc1ccc2c(c1)nc(CN1CCN(C(C)=O)CC1)n2C | -80 |
| Cc1nn(Cc2ccccc2)c(C)c1NC(=O)c1ccc([N+](=O)[O-])cc1[N+](=O)[O-] | -57 |
| O=C(CCCN1C(=O)NC2(CCCC2)C1=O)N1CCN(S(=O)(=O)c2ccccc2)CC1 | 0.403 |
| COc1ccc(Cl)cc1NC(=O)C1CCN(C(=O)C2CC(=O)N(c3ccc(C)cc3)C2)CC1 (stereo not shown) | -60.4 |
| O=C(CSC1=NS(=O)(=O)c2ccccc2N1)c1ccccc1 | -8.85 |
| CCOC(=O)c1ccc(NC(=O)Nc2ccc3c(c2)OCCO3)cc1 | 10.6 |
| O=C(COC(=O)c1ccccc1NC(=O)c1ccco1)Nc1ccc2c(c1)OC(F)(F)O2 | 12.2 |
| Cc1cccc(-c2cc3nc(C)cc(C)n3n2)c1 | 2.6 |
| CC(O)CNc1nc2sc3c(c2c(=O)n1CCc1ccccc1)CCCCC3 (stereo not shown) | 13.1 |
| O=C1c2ccccc2COc2ccc(O)cc21 | 10.9 |
| Cn1c(N)c(C(=O)CSc2nc3ccccc3c(=O)n2CCCN2CCOCC2)c(=O)n(C)c1=O | 2.7 |
| COc1ccc(CNC(=O)C(c2ccc(C)o2)N(C(=O)c2csnn2)c2ccc(C(C)C)cc2)cc1 (stereo not shown) | -42.9 |

| Structure (SMILES) | hERG current change (%, negative = inhibition) at 10uM [%] |
| --- | --- |
| CCOc1ccc(C(=O)Nc2ccc(CN3CCOCC3)cc2)cc1Cl | -56 |
| COc1ccc(-n2cc(CNCCc3cscn3)c(-c3ccccc3Cl)n2)cc1 | -64.5 |
| CC(=O)Oc1ccc(C(=O)Nc2ccccc2C(=O)Nc2cccc(C(=O)O)c2)cc1 | 13 |
| Cc1ncc(CN2CCC(CO)(CCc3ccccc3)CC2)s1 | -60.4 |
| CCOCC(=O)Nc1c(C(=O)OCC)oc2ccccc12 | -11.1 |
| COc1ccc(OCCNS(=O)(=O)Cc2ccccc2)cc1 | 0.161 |
| COc1ccc(CCC(=O)N2CCN(S(=O)(=O)c3ccc(OC)cc3)CC2)cc1 | -8.45 |
| COc1ccc(CNC(=O)C(C#N)c2nc3ccccc3nc2N2CCCC2)cc1 (stereo not shown) | 10.1 |
| C=CCc1ccc(OCCCCNC2CCCC2)c(OC)c1.O=C(O)C(=O)O | -39.9 |
| O=C(CCn1c(=O)[nH]c2ccccc2c1=O)N1CCN(c2cccc(C(F)(F)F)c2)CC1 | -43 |
| CCN(CC)CCCN=Cc1c(O)n(Cc2ccccc2)c(=O)c2ccccc12 | -76.7 |
| COc1ccc(OCC(=O)N/N=C2\CCc3ccccc32)cc1 | -23.9 |
| O=C(NCC(=O)N(c1cnc2ccccc2c1)C(C(=O)NC1CCCC1)c1ccncc1)c1ccco1 (stereo not shown) | 8.74 |
| Cn1c(=O)[nH]c(=O)c2c1nc(NCCCO)n2CCCc1ccccc1 | -5.36 |
| CN1CCN(c2ccc3c(c2)S(=O)(=O)c2ccccc2C3=O)CC1 | -23.4 |
| CCOC(=O)N1CCC(NC(=O)Cn2c3c(c(-c4ccccc4Cl)cc2=O)CCC3)CC1 | -8.61 |
| COc1ccccc1CCC(=O)Nc1nc2ccccc2[nH]1 | 15.7 |
| O=C(N/N=C/c1ccc(OC(=O)c2cccs2)cc1)c1ccc(F)cc1 | 10 |
| COc1cc(C(=O)OCC(=O)NCc2ccc(F)cc2)ccc1OCC(C)C | 21.1 |
| CSc1nc2ccc(NC(=O)C3CCCO3)cc2s1 (stereo not shown) | -0.62 |
| O=S(=O)(c1ccccc1)c1nc(-c2cccs2)oc1NCCCn1ccnc1 | -75.1 |
| CNC(=O)CCN(Cc1ccco1)S(=O)(=O)c1ccc(OC)c(OC)c1 | 14.1 |
